Data reported in the supplement of paper PMC6555819.

Test system: PPARg:RXRa (NR concentration 180 nM, RXRa partner concentration 90 nM)
Test: PBM binding z-score (relative to random genomic background probes); higher = stronger binding; sequences stand for … in GC…GCGATTGACAGCGTAGAATGAAGG
Summary of the method: (§1)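 Antibodies against each partner of ligand-free nuclear receptor dimers (one per run) detected binding on custom Agilent 4×180K protein-binding microarrays after 1 h incubation. The double-stranded probes had 34-nt variable regions carrying direct-repeat seeds, single-nucleotide variants, half-site ablations and random human genomic background sequences. Binding z-scores, from regression-normalized fluorescence, use the random background probes as reference.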

| Sequence | PBM binding z-score |
| --- | --- |
| ATTCGGAGGACAAAGGTCAGAGCTACGCCAGTGA | 7.69 |
| GGAACGAGGGCAAGTTGATGGCAGAGTTTGATGG | 0.994 |
| AGTCAAAGTTCACTAGGTCACGTAAGATTCAGCT | 9.33 |
| TCTTGTAGATCAGGAGGTTAAGAAAGCTGGCCAA | -0.25 |
| TAGCCTAGGTCAGATCGGTCCAGTATACGCTATA | 0.543 |
| ATCTCTAGGTAACCAAGTTCAGGGAATGCCGAAC | 0.946 |
| TCGAGTAGGTTAGGGGCGTTCAGAATGGCGTCGA | 0.197 |
| TCATATAGGTAAACAGGGGAAAGTCCGTAAGTTA | 1.52 |
| ACTATTAGTTGAGACGAGGGCAACCTATAGGTTG | 0.636 |
| CCTACTGGGCCATCAGGCCATTGATATCAACGTT | 1.16 |
| TCTCGGAGCACACGAAGGTCAGAGCTTTCCAGAG | 0.118 |
| ATCTCTAGGTAACCAAGTTCAATGAATGCCGAAC | 1.26 |
| TGGATGAGGTTAAAGATCAGGGAACGTGGCGTCG | 3.75 |
| CTCGAAAGGTCGGTTGAGGTGCGTATACGGATAA | 0.2 |
| ATCGAAAGGTCGAGCTGAGTATAGAGAAAGGGAA | 2.96 |
| ACAGACATGTGAGTGAAGGTAACTCAGCTGGACG | 0.817 |
| CAAACTAGGTCACGGAAGGTCAAAGTCGAATGAC | 10.3 |
| TAGCATAGGTCATTGGGCCAGTATAGTACGCATC | 5.17 |
| AGTCAAAGTTCATCTAGGTAACGTATGATATGCT | 6.95 |
| AGAATGAGGTTAAGATGAGGGAAACAGAATACAT | 2.55 |

| Sequence | PBM binding z-score |
| --- | --- |
| CCTCCAAGGTCAATGCTAGGTCAGTGAAAGCATT | 3.95 |
| TCGAGTAGGTTAGGGGCAGTCAGAATGGCGTCGA | 0.492 |
| ATCGAAAGGTCGACGAGGTGTGTATACACCGTTT | 2.22 |
| CCTACTGGGCCATTCAGAGGTCTTTGATCATATG | 0.251 |
| ATCGAAACGTCGAGGTGAGTATAGAGAAAGGGAA | 0.304 |
| CCCAGCAGGCCAGGGTCACTCAAGCATTTCGCTT | 0.0881 |
| CTTCCAAGGTCAATGCTAGGTCAGTGAAAGCATT | 4.42 |
| GGTACGAGGGCATTCGAGTTGATAGCATGGCGAT | 0.726 |
| TGTCAAAGTTCAAAGGTAACGTACGTATCCACAC | 8.65 |
| GGAACGAGAGCAAAGTTGATAGCATCTGTCGACG | 3.1 |
| GCTATTAGTTGAAAGGGCAACCAAATGATTCTCG | 2.73 |
| ATATGTAGGTTACAACCGGGTCATTCAGGCTATG | 5.74 |
| TCTTGTAGATCAACAGGGGGTTAAGAAAGATCGA | 0.692 |
| CCTACTGGGCCAAAAAGCTCATTGATGCCGATAA | 0.473 |
| AGTCAAAGTTCAGGACGAGTTAACGTAAAGCACG | 4.32 |
| TGAATGAGGTTAAAGATTAGGGAACGTGGCGTCG | 3.78 |
| CAAACTAGGTCCCGAAAGGTCAAAGTCGAATGAC | 4.62 |
| CCAAGTTGGTCAGGAGGTCACACACCGGATATGA | 3.8 |
| AGTCAAAGTTCAGGACGATGTAACGTAAAGCACG | 4.28 |
| GCAACGAGGGCAAAGTTGATAGCATCTGTCGACG | 5.92 |

Test system: PPARg:RXRa 270nM:90nM, anti-RXR (NR concentration 270 nM, RXRa partner concentration 90 nM)
Test: as above
Summary of the method: as §1

| Sequence | PBM binding z-score |
| --- | --- |
| ATTCGGAGGACAAAGGTCAGAGCTACGCCAGTGA | 6.94 |
| GGAACGAGGGCAAGTTGATGGCAGAGTTTGATGG | 0.903 |
| AGTCAAAGTTCACTAGGTCACGTAAGATTCAGCT | 7.67 |
| TCTTGTAGATCAGGAGGTTAAGAAAGCTGGCCAA | 1.8 |
| TAGCCTAGGTCAGATCGGTCCAGTATACGCTATA | 0.782 |
| ATCTCTAGGTAACCAAGTTCAGGGAATGCCGAAC | 1.03 |
| TCGAGTAGGTTAGGGGCGTTCAGAATGGCGTCGA | 1.54 |
| TCATATAGGTAAACAGGGGAAAGTCCGTAAGTTA | 2.89 |
| ACTATTAGTTGAGACGAGGGCAACCTATAGGTTG | -0.0542 |
| CCTACTGGGCCATCAGGCCATTGATATCAACGTT | 1.79 |
| TCTCGGAGCACACGAAGGTCAGAGCTTTCCAGAG | 1.06 |
| ATCTCTAGGTAACCAAGTTCAATGAATGCCGAAC | 1.15 |
| TGGATGAGGTTAAAGATCAGGGAACGTGGCGTCG | 4.84 |
| CTCGAAAGGTCGGTTGAGGTGCGTATACGGATAA | 0.942 |
| ATCGAAAGGTCGAGCTGAGTATAGAGAAAGGGAA | 3.02 |
| ACAGACATGTGAGTGAAGGTAACTCAGCTGGACG | -0.286 |
| CAAACTAGGTCACGGAAGGTCAAAGTCGAATGAC | 8.41 |
| TAGCATAGGTCATTGGGCCAGTATAGTACGCATC | 5.29 |
| AGTCAAAGTTCATCTAGGTAACGTATGATATGCT | 6.52 |
| AGAATGAGGTTAAGATGAGGGAAACAGAATACAT | 2.24 |

| Sequence | PBM binding z-score |
| --- | --- |
| CCTCCAAGGTCAATGCTAGGTCAGTGAAAGCATT | 4.93 |
| TCGAGTAGGTTAGGGGCAGTCAGAATGGCGTCGA | 1.58 |
| ATCGAAAGGTCGACGAGGTGTGTATACACCGTTT | 3.12 |
| CCTACTGGGCCATTCAGAGGTCTTTGATCATATG | 0.437 |
| ATCGAAACGTCGAGGTGAGTATAGAGAAAGGGAA | -0.503 |
| CCCAGCAGGCCAGGGTCACTCAAGCATTTCGCTT | 0.885 |
| CTTCCAAGGTCAATGCTAGGTCAGTGAAAGCATT | 4.73 |
| GGTACGAGGGCATTCGAGTTGATAGCATGGCGAT | 0.262 |
| TGTCAAAGTTCAAAGGTAACGTACGTATCCACAC | 7.29 |
| GGAACGAGAGCAAAGTTGATAGCATCTGTCGACG | 4.59 |
| GCTATTAGTTGAAAGGGCAACCAAATGATTCTCG | 4.6 |
| ATATGTAGGTTACAACCGGGTCATTCAGGCTATG | 5.17 |
| TCTTGTAGATCAACAGGGGGTTAAGAAAGATCGA | 2.99 |
| CCTACTGGGCCAAAAAGCTCATTGATGCCGATAA | 1.24 |
| AGTCAAAGTTCAGGACGAGTTAACGTAAAGCACG | 4.63 |
| TGAATGAGGTTAAAGATTAGGGAACGTGGCGTCG | 4.94 |
| CAAACTAGGTCCCGAAAGGTCAAAGTCGAATGAC | 5.24 |
| CCAAGTTGGTCAGGAGGTCACACACCGGATATGA | 4.03 |
| AGTCAAAGTTCAGGACGATGTAACGTAAAGCACG | 4.75 |
| GCAACGAGGGCAAAGTTGATAGCATCTGTCGACG | 6.03 |
